Source: PubChem BioAssay
The list is not random: actives were taken first. Their share in the collection is about 2.6%.
Cruzain Triton – cruzain (T. cruzi) inhibition with detergent. purified cruzain, Z-FR-AMC fluorescence, 0.01% Triton. 200,000 compounds, 0.43% hits. AID 1478. P25779. Potency, µM, without a hit: max response, negative = inhibition, actives largely listed as inhibitors;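 further: plate controls were neutral wells for no effect and buffer without enzyme for full effect; nearly all actives have a fitted effect of over 40% in size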
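Detergent-containing run (0.01% Triton X-100) in acetate buffer pH 5.5 with 5 mM DTT: enzyme at 1.5 nM final, 15 min compound preincubation at room temperature, then 2 uM Z-FR-AMC substrate. Activity taken as 60 s fluorescence increase at 360/450 nm.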
Cruzain noTriton – inhibitors of Trypanosoma cruzi cruzain without detergent | P25779 | purified cruzain, Z-FR-AMC fluorescence, no detergent | Potency, µM, inactives show max response, negative = inhibition, hits mostly inhibitors | 200,000 compounds, 2.3% hits | AID 1476;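 further: plate controls were enzyme without inhibitor for no effect and buffer without enzyme for full effect; nearly all actives have a fitted effect of over 40% in size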
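Purified cruzain at 1.5 nM, pre-incubated 15 min with compound at room temperature in 100 mM sodium acetate pH 5.5, 5 mM DTT, 0.00005% Triton X-100. Reaction started with 2 uM Z-FR-AMC; AMC fluorescence increase over 60 s gives rate.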
Papain counter – counter-screen for cruzain inhibitors: papain inhibition. shares compounds with Cruzain Triton. 410 compounds, 41% hits. purified papain, Z-FR-AMC fluorescence cleavage. Potency, µM, without a hit: max response, negative = inhibition, hits mostly inhibitors;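 further: 0% = no-compound wells and -100% = no-enzyme wells; nearly all actives have a fitted effect of over 35% in size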
Target sequence (P00784 whole entry, looked up): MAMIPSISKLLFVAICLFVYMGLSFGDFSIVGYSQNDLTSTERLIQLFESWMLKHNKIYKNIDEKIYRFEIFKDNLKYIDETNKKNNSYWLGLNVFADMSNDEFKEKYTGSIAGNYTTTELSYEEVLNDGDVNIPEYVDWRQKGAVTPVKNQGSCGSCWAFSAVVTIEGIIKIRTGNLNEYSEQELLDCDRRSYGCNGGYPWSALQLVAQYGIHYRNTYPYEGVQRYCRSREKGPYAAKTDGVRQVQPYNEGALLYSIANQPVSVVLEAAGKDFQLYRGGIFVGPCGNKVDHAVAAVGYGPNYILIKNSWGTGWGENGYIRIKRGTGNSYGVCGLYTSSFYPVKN
The depositor's hits bear a star; ? = inconclusive; / = no result given. The call rests on the fitted dose curve; in most records, active means well fitted curve in the direction sought with a large enough effect; inconclusive means small, poorly fitted or top-dose-only effect, or another doubt; inactive means no such curve, though single readings can be large; an effect the other way counts as inactive or inconclusive. Potency means the concentration at half of the fitted maximal effect.

SMILES	Cruzain Triton	Cruzain noTriton	Papain counter
Cc1ccc(-n2nnnc2SCC(=O)NC(=O)Nc2ccc3c(c2)OCCO3)cc1	-3%	-12%	/
CCOCCCN1C(=O)CN(C2CCCCCC2)C(=O)C1c1ccc(OCC)c(OC)c1 (stereo not drawn)	1%	16%	/
CSC(=[SH+])N=N/C(=C1/C=CC=CN1)c1ccccn1.[Cu][Br]	0%	0%	/
COc1ccccc1NC(=O)CN(c1ccc([N+](=O)[O-])cc1)S(=O)(=O)c1ccccc1	-7%	9%	/
COc1cccc2c1OC(=O)CC2c1ccccc1C (stereo not drawn)	2%	0%	/
CCc1nn(CC(=O)NCc2ccc(C)cc2)c(=O)c2cc3occc3n12	-1%	7%	/
Cn1cc(C(=O)NCCc2ccccc2)c(=O)c2cc(S(=O)(=O)N3CCCCCC3)ccc21	-4%	-5%	/
N#Cc1nc(N(c2ccccc2)c2ccccc2)nc(-n2cccc2)n1	/	/	10µM*
Clc1ccc2[nH]c3c(NCCCN4CCOCC4)ncnc3c2c1	16µM*	13µM*	4%
CC(C)C[C@@H](CC(=O)N[C@@H](CCCN)CC(=O)N[C@@H]1CCCC[C@H]1C(=O)N[C@H](CC(=O)N[C@@H](CCC(=O)O)CC(=O)O)Cc1c[nH]c2ccccc12)NC(=O)[C@@H]1CCCC[C@H]1N	-1%	?	/
O=C1NN(c2ccc(Cl)c(Cl)c2)C(=O)/C1=C/c1cccc(OC(=O)c2cccs2)c1	20µM*	7%	18µM*
CC(=O)[C@@H]1[C@H]2[C@H](C(=O)[C@H]3OC[C@@H]2O3)[C@H]2C=Cc3ccccc3N21	-4%	?	/
O=C(COc1cccc(Cl)c1)N/N=C\c1cc2ccccc2nc1Cl	9%	-18%	/
COc1cccc(CNC(=O)Cn2c(=O)cc(C(F)(F)F)c3c(C)nn(C)c32)c1OC	-1%	?	/
Cc1ccc(C(=O)NCCn2c(N)c(C#N)c3nc4ccccc4nc32)cc1	-7%	?	28µM*
CN(C)CCCNS(=O)(=O)c1ccc(N2CCC(c3ccc(Cl)cc3)=N2)cc1	32µM*	?	28µM*
Cc1cccc(NC(=O)c2oc3ccc(S(=O)(=O)N4CCCCC4)cc3c2C)c1C	2%	-10%	/
COc1cc2c(cc1OC)C1=NC(=O)CN1C(SCc1ccc(C)cc1)=N2	6%	-9%	/
CCn1c(SCc2nc3ccccc3s2)nnc1-c1ccccc1	7%	-11%	/
CC1=C(/C=C/C(=C/C=C/C(C)=C/C(=O)O)c2ccc(C)cc2)C(C)(C)CCC1	-10%	?	/
Cc1ccccc1NC(=O)c1sc2nc3c(c(-c4ccco4)c2c1N)CCC3	-4%	-27%	/
O=C(O)C(=Cc1ccc(-c2ccccc2)cc1)C(=O)O	7%	3%	/
CCOc1ccc(CCNC(=O)Cn2ncn3c(cc4sc(C)cc43)c2=O)cc1OCC	-1%	0%	/
CCCCCCN	4%	2%	/
O=c1[nH]c(=O)c2nc(Br)n(C3OC(CO)C(O)C3O)c2[nH]1 (stereo not drawn)	3%	1%	/
SMILES	Cruzain Triton	Cruzain noTriton	Papain counter
c1ccc2nc(CC[C@@H]3CCCCN3)ccc2c1	1%	-13%	/
CSc1nc(N2CCN(CCO)CC2)c2sc3nc(-c4ccco4)c4c(c3c2n1)CCC4	-16%	-1%	/
CCOC(=O)c1sc(-c2ccccc2)cc1N	-12%	-8%	/
C=CCC(C)(O)c1ccsc1 (stereo not drawn)	4%	4%	/
CCCCCC(=O)Nc1nc(C)c(-c2csc(Nc3cc(OC)ccc3OC)n2)s1	5%	?	/
Cc1cccc(CNC(=O)c2cc3cc(S(=O)(=O)N4CCCCC4)ccc3n2C)c1	-2%	-8%	/
O=C(NCCc1csc(-c2cccc(F)c2)n1)c1cccs1	-9%	4%	/
Cc1ccc(CSc2nc(=O)c3c(n2C)NC(=O)CC3c2ccc(OC(C)C)cc2)cc1 (stereo not drawn)	-5%	-2%	/
CCOc1nc(C#N)nc(N2CCOCC2)n1	/	/	4µM*
CCc1ccc(OCC(=O)Nc2ncn[nH]2)c(Br)c1	0%	-6%	/
CC1CCN(c2nc3ccccc3nc2C(F)(F)F)CC1	2%	5%	/
O=C(O)C(Cc1ccccc1)N1C(=O)/C(=C/c2ccccc2)SC1=S (stereo not drawn)	-13%	0%	/
N#Cc1nc(N2CCCC2)nc(N(c2ccccc2)c2ccccc2)n1	/	/	2µM*
CC1CCC(NC(=O)C2(C)Cc3ccccc3C(=O)N2Cc2ccc(Cl)cc2)CC1 (stereo not drawn)	-3%	-15%	/
